Experimental data from PubChem BioAssay (Tox21).
Records with an inconclusive call do not appear. The source made the active and inactive calls. Unless noted, calls follow the shape of the dose curve; as a rule, active = well fitted curve in the direction sought with a large enough effect in the repeat runs; inconclusive = weak or mixed curves; inactive = no such curve, though single readings can be large; an effect the other way counts as inactive or inconclusive.

Assays:
[1] = qHTS assay to identify aromatase inhibitors - cell viability counter screen (AID 743084);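 also: cells stimulated with testosterone during compound exposure; nearly all actives have a fitted effect of over 55% in size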
[2] = target: Aryl hydrocarbon receptor (Homo sapiens) (UniProt P35869); test: qHTS assay to identify small molecule that activate the aryl hydrocarbon receptor (AhR) signaling pathway (AID 743085);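 also: HG2L7.5c1 human HepG2 liver cells with stably integrated DRE-driven firefly reporter; series mostly up to about 70 µM; nearly all actives have a fitted effect of over 15% in size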
Chain of Aryl hydrocarbon receptor (Homo sapiens) (P35869 whole entry, looked up): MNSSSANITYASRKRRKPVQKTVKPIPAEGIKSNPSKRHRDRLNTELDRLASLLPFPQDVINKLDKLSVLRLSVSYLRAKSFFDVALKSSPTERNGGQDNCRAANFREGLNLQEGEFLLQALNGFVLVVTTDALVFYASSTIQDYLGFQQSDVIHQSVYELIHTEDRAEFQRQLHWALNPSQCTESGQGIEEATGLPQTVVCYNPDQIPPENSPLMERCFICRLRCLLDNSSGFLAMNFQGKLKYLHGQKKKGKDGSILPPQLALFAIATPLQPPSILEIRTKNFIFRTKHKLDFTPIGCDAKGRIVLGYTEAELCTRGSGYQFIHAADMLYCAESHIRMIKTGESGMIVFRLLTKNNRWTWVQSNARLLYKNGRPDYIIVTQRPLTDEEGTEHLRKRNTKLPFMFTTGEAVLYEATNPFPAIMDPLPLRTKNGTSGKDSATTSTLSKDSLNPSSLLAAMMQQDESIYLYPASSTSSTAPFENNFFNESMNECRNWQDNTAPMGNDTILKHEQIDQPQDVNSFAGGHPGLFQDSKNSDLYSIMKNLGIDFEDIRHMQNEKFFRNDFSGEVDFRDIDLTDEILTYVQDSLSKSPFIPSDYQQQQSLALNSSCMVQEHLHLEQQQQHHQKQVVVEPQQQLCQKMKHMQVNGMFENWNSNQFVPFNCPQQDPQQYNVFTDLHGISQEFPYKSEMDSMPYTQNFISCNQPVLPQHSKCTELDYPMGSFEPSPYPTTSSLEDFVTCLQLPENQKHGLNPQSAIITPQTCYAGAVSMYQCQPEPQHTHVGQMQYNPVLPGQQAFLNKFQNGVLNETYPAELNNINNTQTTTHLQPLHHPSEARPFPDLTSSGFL
How it was run: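 Luminescence read-out: ONE-Glo reagent, 30 min at room temperature, in HG2L7.5c1 HepG2 reporter cells treated 24 h at 37C. Viability was measured beforehand by CellTiter-Fluor fluorescence after 30 min at 37C.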

[3] = qHTS assay to identify small molecule that activate the aryl hydrocarbon receptor (AhR) signaling pathway - cell viability counter screen (AID 743086);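 also: HepG2 liver cells carrying the AhR DRE luciferase reporter; series mostly up to about 70 µM; nearly all actives have a fitted effect of over 45% in size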
How it was run: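 HepG2-AhR-luc (HG2L7.5c1) cells, 4000/well, treated 24 h at 37 C with compound; viability measured as CellTiter-Fluor fluorescence after 30 min in the same wells as the luciferase read.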

[4] = target: Peroxisome proliferator-activated receptor gamma (Homo sapiens) (UniProt P37231); test: qHTS assay to identify small molecule agonists of the peroxisome proliferator-activated receptor gamma (PPARg) signaling pathway (AID 743094; active = well fitted activation curve with a large enough effect in the signal ratio in the repeat runs, not every such curve was filed as active; the % refers to the signal ratio)
Chain of Peroxisome proliferator-activated receptor gamma (Homo sapiens) (P37231 whole entry, looked up): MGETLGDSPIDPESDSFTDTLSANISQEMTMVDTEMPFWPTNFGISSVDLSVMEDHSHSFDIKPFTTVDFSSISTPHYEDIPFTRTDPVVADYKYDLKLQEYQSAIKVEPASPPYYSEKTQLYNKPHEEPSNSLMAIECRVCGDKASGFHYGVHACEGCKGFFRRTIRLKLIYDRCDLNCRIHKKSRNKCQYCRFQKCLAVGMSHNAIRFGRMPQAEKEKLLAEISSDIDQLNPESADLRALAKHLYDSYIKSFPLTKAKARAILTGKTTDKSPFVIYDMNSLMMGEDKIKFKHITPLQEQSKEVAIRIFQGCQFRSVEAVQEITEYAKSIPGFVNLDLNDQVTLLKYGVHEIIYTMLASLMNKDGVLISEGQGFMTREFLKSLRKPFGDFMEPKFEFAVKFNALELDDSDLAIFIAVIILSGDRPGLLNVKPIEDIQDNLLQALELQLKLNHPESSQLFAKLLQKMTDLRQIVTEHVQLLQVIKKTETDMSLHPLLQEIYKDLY
How it was run: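 GeneBLAzer PPARg UAS-bla HEK293H cells were plated, rested 5 h, then exposed to compounds for 17 h at 37C. Beta-lactamase activity was read by LiveBLAzer B/G FRET substrate fluorescence after 1 h at room temperature.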

[5] = target: Peroxisome proliferator-activated receptor gamma (Homo sapiens) (UniProt P37231); test: qHTS assay to identify small molecule antagonists of the peroxisome proliferator-activated receptor gamma (PPARg) signaling pathway (AID 743191; calls by dose curve; also: series mostly up to about 63 µM; nearly all actives have a fitted effect of over 30% in size)
How it was run: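 GeneBLAzer PPARg UAS-bla HEK293H cells, 5 h post-plating, exposed to compounds 17 h at 37C. LiveBLAzer B/G FRET substrate added for 1 h at room temperature; beta-lactamase reporter read by fluorescence intensity.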

[6] = qHTS assay to identify small molecule antagonists of the peroxisome proliferator-activated receptor gamma (PPARg) signaling pathway - cell viability counter screen (AID 743194); also: nearly all actives have a fitted effect of over 55% in size
How it was run: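 Cytotoxicity counter screen in PPARg-bla HEK293H cells, same wells as reporter assay. Compounds plus 50 nM rosiglitazone (final) for 17 h at 37 C, then viability read by CellTiter-Glo luminescence.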

[7] = qHTS assay for small molecule agonists of the antioxidant response element (ARE) signaling pathway (AID 743202; active = well fitted activation curve with a large enough effect in the signal ratio in the repeat runs, not every such curve was filed as active; the % refers to the signal ratio)
How it was run: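 Agonist mode reporter screen: HepG2 cells with ARE-controlled beta-lactamase are incubated with test compounds for 16 h at 37 C, and beta-lactamase activity is measured as fluorescence of cleaved B/G FRET substrate.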

[8] = qHTS assay for small molecule agonists of the antioxidant response element (ARE) signaling pathway - cell viability counter screen (AID 743203; calls by dose curve; also: nearly all actives have a fitted effect of over 55% in size)
How it was run: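 ARE-bla HepG2 cells were plated, rested 5 h at 37C/5% CO2, then exposed to compounds in DMSO for 16 h. Viability was read as CellTiter-Glo luminescence after 30 min at room temperature, in the same wells as the ARE screen.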

[9] = qHTS assay for small molecule activators of the heat shock response signaling pathway - cell viability counter screen (AID 743209); also: nearly all actives have a fitted effect of over 50% in size
How it was run: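 HSE-bla HeLa cells plated overnight, then exposed to Tox21 compounds (23 nL in DMSO) for 5 h at 37 C. After the bla reporter read, CellTiter-Glo was added in the same wells and luminescence read after 30 min at room temperature.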

[10] = qHTS assay for small molecule activators of the heat shock response signaling pathway (AID 743210; active = well fitted activation curve with a large enough effect in the signal ratio in the repeat runs, with a control signal flat, not every such curve was filed as active; the % refers to the signal ratio;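 also: HeLa cells with beta-lactamase reporter driven by heat shock elements; series mostly up to about 63 µM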)
How it was run: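 Quantitative high-throughput format using an engineered HeLa line in which heat shock response elements drive beta-lactamase; after 5 h with compound, cells received a B/G FRET substrate and fluorescence was read.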

[11] = qHTS assay to identify small molecule agonists of the peroxisome proliferator-activated receptor delta (PPARd) signaling pathway - cell viability counter screen (AID 743211); also: nearly all actives have a fitted effect of over 55% in size
How it was run: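 Read-out: CellTiter-Glo luminescence, 30 min RT, measured in the same wells as the beta-lactamase reporter. Cells: GeneBLAzer PPAR delta UAS-bla HEK293H, 3000 cells/well, compound exposure 17 h at 37C.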

[12] = target: Peroxisome proliferator-activated receptor delta (Homo sapiens) (UniProt Q03181); test: qHTS assay to identify small molecule agonists of the peroxisome proliferator-activated receptor delta (PPARd) signaling pathway (AID 743212; calls by dose curve)
Chain of Peroxisome proliferator-activated receptor delta (Homo sapiens) (Q03181 whole entry, looked up): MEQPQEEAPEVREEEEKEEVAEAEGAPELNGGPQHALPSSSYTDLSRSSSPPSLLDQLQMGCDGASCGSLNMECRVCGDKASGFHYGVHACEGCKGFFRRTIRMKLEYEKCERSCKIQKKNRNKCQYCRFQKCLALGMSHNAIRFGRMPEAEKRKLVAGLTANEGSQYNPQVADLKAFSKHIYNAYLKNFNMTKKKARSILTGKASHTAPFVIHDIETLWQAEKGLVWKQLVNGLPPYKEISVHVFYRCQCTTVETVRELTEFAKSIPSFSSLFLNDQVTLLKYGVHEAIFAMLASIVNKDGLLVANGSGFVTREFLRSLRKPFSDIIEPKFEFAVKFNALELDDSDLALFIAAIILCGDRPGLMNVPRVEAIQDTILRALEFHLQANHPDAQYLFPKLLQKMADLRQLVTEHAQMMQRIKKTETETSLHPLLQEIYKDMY
How it was run: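 Quantitative high-throughput agonist screen in a HEK293H beta-lactamase reporter line under UAS control. Compounds in DMSO, at 37 C. Fluorescence read after 2 h with FRET substrate at room temperature.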

[13] = target: Peroxisome proliferator-activated receptor delta (Homo sapiens) (UniProt Q03181); test: qHTS assay to identify small molecule antagonists of the peroxisome proliferator-activated receptor delta (PPARd) signaling pathway (AID 743215; active = well fitted inhibition curve with a large enough effect in the signal ratio in the repeat runs, not every such curve was filed as active; the % refers to the signal ratio;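 also: cells stimulated with agonist L165041 at 300 nM final during compound exposure; series mostly up to about 62 µM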)
How it was run: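 PPARd-bla HEK293H cells (UAS-bla reporter) preincubated 5 h, then given compound plus 300 nM final L165041 agonist for 17 h at 37 C. Beta-lactamase activity read by LiveBLAzer B/G FRET substrate fluorescence after 2 h at room temperature.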

[14] = qHTS assay to identify small molecule agonists of the farnesoid-X-receptor (FXR) signaling pathway - cell viability counter screen (AID 743218); also: nearly all actives have a fitted effect of over 45% in size
How it was run: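 FXR-UAS-bla HEK 293T cells exposed to compounds for 16 h at 37C. Cytotoxicity read in the same wells by CellTiter-Glo luminescence after 30 min at room temperature, following the beta-lactamase FRET read.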

[15] = qHTS assay to identify small molecule antagonists of the farnesoid-X-receptor (FXR) signaling pathway - cell viability counter screen (AID 743221; active = well fitted cell-killing curve with a large enough effect in the repeat runs, not every such curve was filed as active; also: nearly all actives have a fitted effect of over 50% in size)
How it was run: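 HEK 293T FXR-bla cells, 5 h pre-incubation; compound + CDCA 50 uM final, 16 h, 37 C; beta-lactamase FRET read first, then CellTiter-Glo luminescence, 30 min RT.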

[16] = qHTS assay to identify small molecule antagonists of the peroxisome proliferator-activated receptor delta (PPARd) signaling pathway - cell viability counter screen (AID 743213); also: nearly all actives have a fitted effect of over 50% in size
How it was run: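 Same-well viability: cells pre-incubated 5 h, dosed with compound plus 300 nM L165041, kept 17 h at 37 C, FRET substrate 2 h RT, then CellTiter-Glo 30 min RT and luminescence.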

[17] = target: Vitamin D3 receptor (Homo sapiens) (UniProt P11473); test: qHTS assay to identify small molecule agonists of the vitamin D receptor (VDR) signaling pathway (AID 743222; calls by dose curve)
Chain of Vitamin D3 receptor (Homo sapiens) (P11473 whole entry, looked up): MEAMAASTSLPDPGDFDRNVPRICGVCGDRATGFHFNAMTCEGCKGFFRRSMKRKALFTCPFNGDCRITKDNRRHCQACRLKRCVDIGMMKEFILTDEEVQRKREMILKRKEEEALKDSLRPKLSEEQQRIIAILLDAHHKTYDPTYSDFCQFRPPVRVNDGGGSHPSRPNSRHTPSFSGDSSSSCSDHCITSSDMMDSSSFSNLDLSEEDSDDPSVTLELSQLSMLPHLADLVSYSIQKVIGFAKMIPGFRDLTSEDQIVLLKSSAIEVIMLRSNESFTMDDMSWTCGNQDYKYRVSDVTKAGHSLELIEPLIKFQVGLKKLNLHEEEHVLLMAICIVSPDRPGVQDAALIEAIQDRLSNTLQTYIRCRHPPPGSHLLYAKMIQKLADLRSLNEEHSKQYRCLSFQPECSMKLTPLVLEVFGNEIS
How it was run: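 VDR-bla cells plated 4 h at 37 C, then exposed to compounds for 16 h at 37 C. Beta-lactamase reporter activity measured by fluorescence after 2 h room-temperature loading with LiveBLAzer B/G FRET substrate.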

[18] = target: Bile acid receptor (Homo sapiens) (UniProt Q96RI1); test: qHTS assay to identify small molecule antagonists of the farnesoid-X-receptor (FXR) signaling pathway (AID 743217; active = well fitted inhibition curve with a large enough effect in the signal ratio in the repeat runs, not every such curve was filed as active; the % refers to the signal ratio)
Chain of Bile acid receptor (Homo sapiens) (Q96RI1 whole entry, looked up): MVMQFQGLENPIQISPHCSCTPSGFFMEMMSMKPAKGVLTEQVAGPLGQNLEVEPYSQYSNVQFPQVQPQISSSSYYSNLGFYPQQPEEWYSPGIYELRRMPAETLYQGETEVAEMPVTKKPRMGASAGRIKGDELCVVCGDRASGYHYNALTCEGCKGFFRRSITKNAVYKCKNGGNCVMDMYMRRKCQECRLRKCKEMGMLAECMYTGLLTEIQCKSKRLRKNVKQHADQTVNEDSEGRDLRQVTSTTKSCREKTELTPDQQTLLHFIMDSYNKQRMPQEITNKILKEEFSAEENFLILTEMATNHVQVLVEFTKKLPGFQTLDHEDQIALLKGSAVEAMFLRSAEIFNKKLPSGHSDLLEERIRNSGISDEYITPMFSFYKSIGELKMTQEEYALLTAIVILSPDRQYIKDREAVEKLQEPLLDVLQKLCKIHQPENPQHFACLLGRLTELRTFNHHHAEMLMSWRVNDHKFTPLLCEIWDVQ
How it was run: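 FXR-UAS-bla HEK 293T cells (beta-lactamase reporter) given compound plus chenodeoxycholic acid (50 uM final), 16 h at 37C. LiveBLAzer B/G FRET substrate added for 2 h at room temperature; fluorescence read.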

[19] = target: Bile acid receptor (Homo sapiens) (UniProt Q96RI1); test: qHTS assay to identify small molecule agonists of the farnesoid-X-receptor (FXR) signaling pathway (AID 743220; active = well fitted activation curve with a large enough effect in the signal ratio in the repeat runs, not every such curve was filed as active; the % refers to the signal ratio)
How it was run: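 Beta-lactamase reporter under UAS control in GeneBLAzer FXR HEK 293T cells (5000/well) measured with LiveBLAzer FRET substrate after 2 h at room temperature. Compound exposure lasted 16 h at 37C.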

[20] = target: Vitamin D3 receptor (Homo sapiens) (UniProt P11473); test: qHTS assay to identify small molecule antagonists of the vitamin D receptor (VDR) signaling pathway (AID 743223; active = well fitted inhibition curve with a large enough effect in the signal ratio in the repeat runs, not every such curve was filed as active; the % refers to the signal ratio)
How it was run: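 Beta-lactamase reporter read-out: FRET substrate fluorescence after 2 h at room temperature, following 16 h exposure of VDR-bla cells to test compound plus 3 nM (final) 1alpha,25-dihydroxyvitamin D3 agonist at 37C.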

Measured: Potency

O=CN1CCOCC1
inactive: [1] | [2] | [3] | [4] | [5] | [6] | [7] | [8] | [9] | [10] | [11] | [12] | [13] | [14] | [15]

CCc1nccnc1C
inactive: [1] | [2] | [3] | [4] | [5] | [6] | [7] | [8] | [9] | [10] | [11] | [12] | [16] | [13] | [14] | [15] | [17]

CCN(CCO)c1cccc(C)c1
inactive: [1] | [2] | [3] | [4] | [5] | [6] | [7] | [8] | [9] | [10] | [11] | [16] | [13] | [18] | [14] | [19] | [15]

Nc1ccnc(=O)[nH]1
inactive: [1] | [2] | [3] | [4] | [5] | [6] | [7] | [8] | [9] | [10] | [11] | [16] | [13] | [14] | [15] | [17]

Cc1nc([N+](=O)[O-])cn1-c1ccc([N+](=O)[O-])cc1
inactive: [1] | [2] | [3] | [4] | [5] | [6] | [7] | [8] | [9] | [10] | [11] | [16] | [13] | [18] | [14] | [19] | [15] | [17] | [20]

O=C(O)CCNC(=O)c1ccccc1
inactive: [1] | [2] | [3] | [4] | [5] | [6] | [7] | [8] | [9] | [10] | [11] | [12] | [16] | [13] | [14] | [15]

Cc1ccccc1C
inactive: [1] | [2] | [3] | [4] | [5] | [6] | [7] | [8] | [9] | [10] | [11] | [16] | [13] | [14] | [15] | [17]

COCC(=O)Nc1c(I)c(C(=O)NCC(O)CO)c(I)c(C(=O)N(C)CC(O)CO)c1I (centres undefined)
inactive: [1] | [2] | [3] | [4] | [5] | [6] | [7] | [8] | [9] | [10] | [11] | [12] | [13] | [14] | [15]

CCCCOC(=O)C(=O)OCCCC
inactive: [1] | [2] | [3] | [4] | [5] | [6] | [7] | [8] | [9] | [10] | [11] | [13] | [18] | [14] | [15]

Cc1nc2ccccc2c(=O)o1
inactive: [1] | [2] | [3] | [4] | [5] | [6] | [7] | [8] | [9] | [10] | [11] | [12] | [16] | [13] | [14] | [15]

O=C(Nc1cccc(C2=NCCN2)c1)Nc1cccc(C2=NCCN2)c1
inactive: [1] | [2] | [3] | [4] | [5] | [6] | [7] | [8] | [9] | [10] | [12] | [16] | [13] | [14] | [15]

C=C(C)C(=O)OCCCCCCOC(=O)C(=C)C
inactive: [1] | [2] | [3] | [4] | [5] | [6] | [7] | [8] | [9] | [10] | [11] | [16] | [14] | [15] | [17] | [20]

CCOc1ccc(NC(=O)OC(C)C)cc1OCC
inactive: [1] | [2] | [3] | [4] | [5] | [6] | [7] | [8] | [9] | [10] | [16] | [13] | [14] | [15] | [17] | [20]

C=CC(C)(O)CC/C=C(\C)CC (centres undefined)
inactive: [1] | [2] | [3] | [4] | [5] | [6] | [7] | [8] | [9] | [10] | [11] | [12] | [13] | [15] | [17] | [20]

COCCOCCOCCOC
inactive: [1] | [2] | [3] | [4] | [5] | [6] | [7] | [8] | [9] | [10] | [16] | [14] | [19] | [15] | [17] | [20]

CCCCC(CC)COC(=O)c1ccccc1 (centres undefined)
inactive: [1] | [2] | [3] | [4] | [5] | [6] | [7] | [8] | [9] | [10] | [11] | [12] | [13] | [14] | [15]

O=C1c2ccccc2-c2ccccc21
inactive: [1] | [2] | [3] | [4] | [5] | [6] | [7] | [8] | [9] | [10] | [11] | [12] | [13] | [18] | [14] | [15]

CC(=O)Nc1ccc(C)cc1
inactive: [1] | [2] | [3] | [4] | [5] | [6] | [7] | [8] | [9] | [10] | [11] | [12] | [16] | [13] | [14] | [15] | [17]
